A selection: hits, their analogues and other compounds. The true share with any hit is near 3.6%.
Myeloid diff 2 = myeloid differentiation induction | ER-HoxA9 myeloid progenitors, lysozyme-GFP differentiation, flow cytometry | calls only at 10 µM | hit rate 1% among 360,000 | AID 624256;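 active means normalized GFP-positive differentiation at or above the plate's own cutoff, the solvent-only control mean plus 3 SD; inconclusive means no clear call, values can overlap the other calls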;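 further: cells exposed to compound for four days before flow analysis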
NadD inh = NadD (S. aureus) enzyme inhibition; purified NadD enzyme, colorimetric absorbance read-out; inhibition, % at 20 µM; hit rate 0.78% among 360,000; in the data active means inhibition above about 26%
CRFR2-BP antag = blocks CRF-induced signaling of the CRF-BP/CRF-R2 complex; HEK293 CRF-R2/CRF-BP, CRF-induced calcium fluorescence; inhibition, % at 11.8 µM; hit rate 0.59% among 350,000; AID 588475;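 active means inhibition of the ligand-induced calcium signal above about 50% at the single tested concentration, limit read from the data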
NRP1-CendR mod = NRP-1/CendR interaction modulation; hit rate 0.85% among 360,000; inhibition, % at 25 µM; FAM-RPARPAR peptide binding to NRP-1, fluorescence polarization; AID 602438;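 active means inhibition or corrected inhibition above about 18%, plus a signal ratio from 0.5 to 1.5, limit read from the data, passing the limit was not always enough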
Target sequence (O14786 whole entry, looked up): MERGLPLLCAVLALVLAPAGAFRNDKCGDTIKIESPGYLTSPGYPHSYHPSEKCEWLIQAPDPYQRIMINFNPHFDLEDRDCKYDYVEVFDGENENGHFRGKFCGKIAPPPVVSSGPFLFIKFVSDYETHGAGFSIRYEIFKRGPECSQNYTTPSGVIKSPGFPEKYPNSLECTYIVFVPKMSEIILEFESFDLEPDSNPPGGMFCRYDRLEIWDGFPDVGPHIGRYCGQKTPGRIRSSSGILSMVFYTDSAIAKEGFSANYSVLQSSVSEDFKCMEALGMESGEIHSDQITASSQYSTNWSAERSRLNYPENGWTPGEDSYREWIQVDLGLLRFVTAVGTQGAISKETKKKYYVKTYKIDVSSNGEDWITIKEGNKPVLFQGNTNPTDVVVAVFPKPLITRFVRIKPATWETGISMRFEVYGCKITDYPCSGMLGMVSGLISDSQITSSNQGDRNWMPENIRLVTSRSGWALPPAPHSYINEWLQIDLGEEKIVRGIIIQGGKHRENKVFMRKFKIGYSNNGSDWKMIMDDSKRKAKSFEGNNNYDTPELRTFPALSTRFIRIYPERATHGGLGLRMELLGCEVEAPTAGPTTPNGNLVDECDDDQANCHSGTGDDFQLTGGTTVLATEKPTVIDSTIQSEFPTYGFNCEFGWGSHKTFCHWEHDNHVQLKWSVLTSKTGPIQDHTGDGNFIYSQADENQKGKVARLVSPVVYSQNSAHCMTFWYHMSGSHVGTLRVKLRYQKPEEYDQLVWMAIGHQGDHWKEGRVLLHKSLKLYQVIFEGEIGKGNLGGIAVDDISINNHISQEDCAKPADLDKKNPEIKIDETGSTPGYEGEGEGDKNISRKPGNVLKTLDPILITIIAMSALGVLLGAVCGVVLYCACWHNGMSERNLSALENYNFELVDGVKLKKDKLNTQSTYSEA
FAS-TE inh = FAS thioesterase (human) inhibition; P49327; recombinant FAS-TE, OMFH fluorogenic substrate, fluorescence endpoint; inhibition, % at 15 µM; hit rate 0.67% among 360,000;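 active means compounds whose normalised, plate-corrected inhibition of enzyme fluorescence in the single-dose primary screen is 50% or more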;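 further: 0% = DMSO with enzyme and 100% = substrate without enzyme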
FAS-TE inh conf = confirmation of human fatty acid synthase thioesterase inhibitors; shares compounds with FAS-TE inh; inhibition, % at 15 µM; recombinant FAS-TE, OMFH fluorogenic substrate, fluorescence; AID 624325; hit rate 45% among 2,300;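 active means compounds inhibiting the enzyme by at least 50% at 15 µM in any one of the replicates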;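 further: 0% = enzyme with DMSO only and 100% = wells lacking enzyme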
An asterisk follows results filed as active; i = inactive; u = inconclusive; x = no result given.

SMILES	Myeloid diff 2	NadD inh	CRFR2-BP antag	NRP1-CendR mod	FAS-TE inh	FAS-TE inh conf
O=C(O)c1ccc(N/N=C/c2ccc(-c3cc(Cl)ccc3Cl)o2)cc1	i	11	20	8	81*	84*
Cc1cc2c(=O)n(C)c(SCC(=O)Nc3cccc(O)c3)nc2s1	i	-9	0	2	-1	x
Cc1cccc(NC(=O)c2nc[nH]c2C(=O)N[C@@H](C)CO)c1	i	-4	6	-6	-5	x
O=C(NCc1ccc2c(c1)OCO2)c1ccc2c(c1)N(Cc1c(F)cccc1Cl)C(=O)CS2	i	-1	18	-4	54*	33*
CC[C@@H]1C(c2ccccc2)=NN(c2ccc(Br)cc2)[C@H]1C(=O)N1CCOC1=O	i	0	0	-9	29	x
Oc1cc(Nc2ccccc2)cc2cccnc12	i	1	19	-4	1	x
COc1cccc(NC(=O)CN2C(=O)CSc3ccc(S(=O)(=O)N4CCCCC4)cc32)c1	i	1	-7	9	53*	66*
CCN1C(=O)[C@H]2[C@@H](c3ccc(C)cc3)N3C(=O)N(c4cccc(Cl)c4)C(=O)[C@@]3(CC(C)C)[C@H]2C1=O	i	-2	-6	12	12	x
O=C(NCCc1ccccc1)C1CCC(CNS(=O)(=O)c2ccc(F)cc2)CC1 (stereo not drawn)	i	-4	-11	4	-6	x
C[C@@H](NC(=O)[C@@H]1Cc2ccccc2CN1)C(=O)NCc1ccco1	i	-1	-2	12	-8	x
CC(C)C[C@@H](CN1CCC[C@@H]1CN1C(=S)NC[C@@H]1Cc1ccc(O)cc1)N1C[C@H](Cc2ccccc2)N(CCc2ccccc2)C1=S	i	23	x	-10	-118	x
O=C(COc1cccc(Oc2ccccc2)c1)Nc1ccc(SC(F)F)cc1	i	2	-28	-3	81*	55*
COC(=O)c1ccccc1NC(=O)COC(=O)c1ccc(C)c(NC(=O)c2ccco2)c1	i	-1	13	-4	71*	17
O=C(C[C@H]1CC[C@@H]2[C@H](COC[C@@H](O)CN2Cc2ccc(Cl)cc2)O1)NCCc1ccccc1	i	x	x	1	x	x
CC1CCCCN1C(=O)COC(=O)c1cc([N+](=O)[O-])ccc1N1CCOCC1 (stereo not drawn)	i	0	-4	10	54*	57*
CC(NC(=O)c1ccc([N+](=O)[O-])o1)C1CC2CCC1C2 (stereo not drawn)	i	-2	13	-8	1	x
CCNC(=O)C1(C)CCN(Cc2ccc(C(F)(F)F)cc2)C1 (stereo not drawn)	i	-4	x	10	-7	x
C[C@]12C[C@H](O)[C@@H]3c4ccc(O)cc4CCC3[C@@H]1CCC2=O (stereo partly drawn)	i	-1	10	11	-4	x
COc1ccc(CN2CC(=O)N3[C@H]4c5ccc(OC)cc5OC[C@@H]4[C@H](c4ccccc4)[C@]3(C)C2=O)cc1	i	-4	-7	17	66*	18
COc1ccc(NC(=O)c2cc(C3CCCCN3C(=O)c3ccc(NC(C)=O)cc3)on2)c(C)c1 (stereo not drawn)	u	3	x	0	-3	x
Cc1ccccc1-c1nc2sc(C)c(C)c2c(=O)o1	i	7	-8	-8	53*	39
COc1ccc(C(C(=O)NC2CCCC2)N(C(=O)c2snc(-c3ccc(F)cc3)c2N)c2ccc(OC)cc2)cc1 (stereo not drawn)	i	19	9	1	59*	27
O=C(c1cc2cc3ccc(Cl)cc3nc2o1)N1CCCCCC1	i	-7	-25	9	62*	41*
COc1cccc(CSC(C(=O)O)c2ccccc2)c1 (stereo not drawn)	i	-5	46	-5	-11	x
CCOc1ccc(-n2c(SCc3ccc([N+](=O)[O-])cc3)nnc2-c2ccccc2)cc1	i	13	28	-1	63*	56*
SMILES	Myeloid diff 2	NadD inh	CRFR2-BP antag	NRP1-CendR mod	FAS-TE inh	FAS-TE inh conf
COc1ccc(-c2nnc(SC)nc2-c2ccc(OC)c([N+](=O)[O-])c2)cc1[N+](=O)[O-]	i	16	0	-22	69*	-1
COc1ccc2c(c1)OC[C@H]1[C@H]2N2C(=O)CN(C)C(=O)[C@@]2(C)[C@H]1c1ccccc1	i	-2	7	-10	-7	x
CC(C)c1ccc(/C=N/Nc2cc(N3CCOCC3)nc(N3CCOCC3)n2)cc1	i	0	-22	-6	89*	90*
CC1CCN(c2ccc3c(c2)S(=O)(=O)c2cccc(C(=O)NCc4cccc(F)c4)c2C3=O)CC1	i	8	-29	104	-108	x
CCCCCn1c(CN2CCN(c3cccc(Cl)c3)CC2)nc2c1c(=O)n(C)c(=O)n2C	i	0	-6	11	79*	35*
COc1ccc(OC)c(C(C)NC(=O)C(C)n2cc([N+](=O)[O-])cn2)c1 (stereo not drawn)	i	-6	11	2	-2	x
CC(NC(=O)C12CC3CC(CC(C3)C1)C2)C(=O)N/N=C/C1=C(N2CCOCC2)C(=C\c2ccccc2)/CC1 (stereo not drawn)	i	20	-37	-2	71*	9
COc1ccc(-c2csc3ncnc(N4CCN(S(=O)(=O)c5cccc(C(F)(F)F)c5)CC4)c23)cc1	i	17	-8	-3	50*	8
Cc1cc(=O)n2[nH]c(-c3ccc(C(C)(C)C)cc3)cc2n1	i	1	-30	-4	63*	44*
CC(=O)c1cccc(NC(=O)Nc2ccccc2)c1	i	-4	16	-13	-1	x
N#CCSc1nc2c(sc(=S)n2Cc2ccco2)c(=O)n1-c1ccc(F)cc1	i	0	-8	-5	58*	17
CCN1C(=O)[C@H]2[C@@H](c3ccc(C)cc3)N3C(=O)N(c4cccc(C)c4)C(=O)[C@@]3(Cc3ccccc3)[C@H]2C1=O	i	1	-7	-6	4	x
Cc1ccc([N+](=O)[O-])cc1NC(=O)CCSc1ccc(Cl)cc1	i	-1	14	-8	66*	62*
COc1ccc(C(=O)Nc2ccc(S(=O)(=O)N3CCCCC3)cc2)cc1	i	-6	-7	-4	14	x
O=C(/C=C/c1cccs1)N1CCC2(CC1)Oc1ccc(Cl)cc1C(=O)C21CC(c2ccc(Cl)cc2)=NO1 (stereo not drawn)	i	22	0	15	50*	12
CCOc1ccc(/C=C2\SC(=S)N(CCC(=O)N(CCO)c3ccccc3)C2=O)cc1	i	-3	0	0	13	x
CC(=O)c1cccc(OC(=O)Oc2cccc(C(C)=O)c2)c1	i	2	-3	-8	50*	69*
CC(C)(C)N1C(=O)[C@H]2[C@@H](c3ccc(Br)cc3)N3C(=O)N(c4ccccc4)C(=O)[C@@]3(Cc3ccccc3)[C@H]2C1=O	i	5	-12	-1	87*	2
N#Cc1cccc(NC(=O)c2cc(C3CCCCN3C(=O)CCCc3ccccc3)on2)c1 (stereo not drawn)	i	-3	x	-10	22	x

High-throughput results (PubChem BioAssay)
